PubChem BioAssay (Tox21)
Results filed as inconclusive are left out. Calls of active or inactive are those of the source. Unless noted, calls follow the shape of the full dose curve.

Columns and labels:
[1] = Nuclear factor erythroid 2-related factor 2/antioxidant responsive element (Nrf2/ARE) small molecule agonists: qHTS cell viability counter screen in human keratinocytes (AID 1919968; active = well fitted curve in the direction sought with a large enough effect in the repeat runs; an effect the other way counts as inactive or inconclusive; also: nearly all actives have a fitted effect of over 55% in size)
Outline: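 CellTiter-Fluor fluorescence, read 1 h after reagent, gave viability in the same wells as the ARE-luciferase assay. KeratinoSens cells (1,500/well) had 23 h compound exposure at 37 C/5% CO2 following 5 h plating.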

[2] = Nuclear factor erythroid 2-related factor 2/antioxidant responsive element (Nrf2/ARE) small molecule agonists: luciferase reporter gene qHTS assay in human keratinocytes (AID 1919969); also: nearly all actives have a fitted effect of over 35% in size
[3] = biological target: Gonadotropin-releasing hormone receptor (Homo sapiens) (UniProt P30968); assay: Human gonadotropin-releasing hormone receptor (GnRHR) small molecule agonists, calcium flux assay in GnRHR-HEK293 cells (AID 1920063); also: nearly all actives have a fitted effect of over 35% in size
Outline: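 Agonist mode: compounds at 15 concentrations, in triplicate, went onto calcium dye-loaded GnRHR-HEK293 cells. Intracellular calcium was then followed as 480/540 nm fluorescence at 1 s intervals over 3 min.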

[4] = biological target: KiSS-1 receptor (Homo sapiens) (UniProt Q969F8); assay: Human kisspeptin (KISS1R) small molecule agonists, calcium flux assay in KISS1R-HEK293 cells (AID 1920064; active = well fitted curve in the direction sought with a large enough effect in the repeat runs; an effect the other way counts as inactive or inconclusive)
Outline: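 Agonist mode: intracellular calcium rise tracked at 1 s intervals over 3 min (480/540 nm) immediately after compound addition to dye-loaded KISS1R-HEK293 stable cells. Each compound tested at 15 concentrations in triplicate.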

[5] = G protein-coupled receptor (GPCR) small molecule agonists, calcium flux assay: HEK293 wild type cell line counter screen (AID 1920065)
Outline: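 Calcium flux counter screen: compound added in agonist mode at 15 concentrations in triplicate to dye-loaded parental HEK293 cells. Fluorescence (480/540) read kinetically for 3 min; ATP served as positive control.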

[6] = p53 small molecule agonists, cell-based qHTS assay with human liver microsomes (AID 1963577);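 also: p53 response element beta-lactamase reporter cells with liver microsomes plus NADPH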
Outline: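 p53RE-bla cells; 5 h settle, 37 C/5% CO2; cpd + HLM 0.5 mg/mL + NADPH 0.5 mg/mL (final); 16 h 37 C; LiveBLAzer 2 h RT dark; fluorescence readout.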

[7] = p53 small molecule agonists, cell-based qHTS assay with rat liver microsomes (AID 1963578)
Outline: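 Rat liver microsome activation: microsomes 0.5 mg/mL, NADPH 0.5 mg/mL final; p53RE-bla cells, 16 h 37 C; LiveBLAzer readout, 2 h RT dark.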

[8] = p53 small molecule agonists, cell-based qHTS assay with human liver microsomes: qHTS cell viability counter screen (AID 1963579); also: nearly all actives have a fitted effect of over 45% in size
Outline: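 Luminescent CellTiter-Glo read-out, 30 min at room temperature, gauged cytotoxicity in p53RE-bla cells exposed 16 h at 37 C to DMSO-dissolved compounds with metabolic activation by human liver microsomes and NADPH, each 0.5 mg/mL final.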

[9] = p53 small molecule agonists, cell-based qHTS assay with rat liver microsomes: qHTS cell viability counter screen (AID 1963580); also: nearly all actives have a fitted effect of over 45% in size
Outline: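 Rat liver microsome (0.5 mg/mL final) and NADPH (0.5 mg/mL final) co-incubation with compounds for 16 h at 37 C on HCT-116 p53RE-bla cells; cytotoxicity taken from intracellular ATP luminescence.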

[10] = p53 small molecule agonists, cell-based qHTS assay: qHTS cell viability counter screen (AID 1963581); also: nearly all actives have a fitted effect of over 45% in size
Outline: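 Counter screen read by CellTiter-Glo luminescence (ATP content, 30 min at room temperature), run in the same wells as the beta-lactamase reporter read. HCT-116 p53RE-bla cells saw compounds for 16 h at 37 C.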

[11] = p53 small molecule agonists, cell-based qHTS assay (AID 1963582; active = well fitted activation curve with a large enough effect in the signal ratio in the repeat runs, not every such curve was filed as active; the % refers to the signal ratio)
Outline: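 Read-out is beta-lactamase FRET fluorescence after 2 h at room temperature with LiveBLAzer B/G substrate. p53 response element-bla cells were treated 16 h at 37 C with compounds in DMSO, added 5 h after seeding.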

[12] = biological target: 5-hydroxytryptamine receptor 2A (Homo sapiens) (UniProt P28223); assay: 5-hydroxytryptamine receptor 2A (HTR2A) small molecule antagonists, cell-based qHTS assay (AID 1963586); also: nearly all actives have a fitted effect of over 45% in size
Outline: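 CHO cells stably expressing human HTR2A were plated for 18 h at 37 C, then loaded with calcium dye for 1 h. Compounds were preincubated 5 min at room temperature before DOI (4 nM solution) was added. Kinetic fluorescence was read for 3 min.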

[13] = biological target: 5-hydroxytryptamine receptor 2A (Homo sapiens) (UniProt P28223); assay: 5-hydroxytryptamine receptor 2A (HTR2A) small molecule agonists, cell-based qHTS assay (AID 1963587); also: nearly all actives have a fitted effect of over 30% in size
Outline: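 Kinetic calcium-flux fluorescence (2 min, 1 sec intervals) after compound addition in agonist mode. HTR2A-CHO cells were cultured 18 h, then dye-loaded 1 h at 37 C.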

[14] = biological target: Muscarinic acetylcholine receptor M1 (Homo sapiens) (UniProt P11229); assay: Cholinergic receptor muscarinic 1 (CHRM1) small molecule agonists, cell-based qHTS assay (AID 1963589); also: nearly all actives have a fitted effect of over 35% in size
Outline: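 Agonist-mode calcium-flux screen: compounds at 15 concentrations, three independent runs, were pin-transferred onto dye-loaded human CHRM1-CHO cells. Fluorescence was then recorded kinetically every second over minutes.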

[15] = cAMP Responsive Elements (CRE) small molecule agonists, cell-based qHTS assay (AID 1963590)
Outline: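 Agonist mode: compound added to CRE-bla HEK 293T cells (2,000/well, 18 h after plating) for 3 h at 37 C/5% CO2. Reporter activity detected via FRET beta-lactamase substrate, 2 h room-temperature loading.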

[16] = cAMP Responsive Elements (CRE) small molecule antagonists, cell-based qHTS assay (AID 1963591; active = well fitted inhibition curve with a large enough effect in the signal ratio in the repeat runs, not every such curve was filed as active; the % refers to the signal ratio)
Outline: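 Antagonist mode: compounds are added alongside the adenylyl cyclase activator NKH477 (0.25 uM final) to CRE-bla HEK293T cells for 3 h. LiveBLAzer FRET substrate, 2 h at room temperature, reports bla expression.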

[17] = biological target: Beta-2 adrenergic receptor (Homo sapiens) (UniProt P07550); assay: Adrenergic beta2 receptor (ADRB2) small molecule antagonists, cell-based qHTS assay (AID 1963592); also: series mostly up to about 92 µM; nearly all actives have a fitted effect of over 50% in size
Outline: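 Assay format: CHO-ADRB2 cells, 18-20hr seeding at 37C/5% CO2, then compound plus 1nM isoproterenol agonist mix for 0.5hr RT. Homogeneous time-resolved fluorescence cAMP detection after 1hr, expressed as 665/615 nm ratio.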

[18] = biological target: D(2) dopamine receptor (Homo sapiens) (UniProt P14416); assay: Dopamine D2 receptor (DRD2) small molecule agonists, cell-based qHTS assay (AID 1963594); also: nearly all actives have a fitted effect of over 35% in size
Outline: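 cAMP accumulation in DRD2-HEK293 cells measured by HTRF after 1 h detection; compounds added 10 min before NKH477 (200nM […]) forskolin-analogue stimulation, 30 min at room temperature, with Ro20-1724 present at 0.1 mM final.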

[19] = biological target: D(2) dopamine receptor (Homo sapiens) (UniProt P14416); assay: Dopamine D2 receptor (DRD2) small molecule antagonists, cell-based qHTS assay (AID 1963595; active = well fitted inhibition curve with a large enough effect in the signal ratio in the repeat runs, with a control signal flat; the % refers to the signal ratio)
Outline: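 Cells were plated and grown for 24 h at 37 °C. Ro20-1724 (0.1 mM final) went in first, then compound for 10 min. NKH477 (200 nM) with quinpirole (12 nM) followed for 30 min at RT, then HTRF detection reagents for 1 h.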

[20] = biological target: Muscarinic acetylcholine receptor M1 (Homo sapiens) (UniProt P11229); assay: Cholinergic receptor muscarinic 1 (CHRM1) small molecule antagonists, cell-based qHTS assay (AID 1963588); also: nearly all actives have a fitted effect of over 40% in size
Outline: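 Compounds were tested at 15 concentrations in three independent runs. Dye-loaded CHRM1-CHO cells were exposed 5 min at room temperature before stimulation by acetylcholine added at 50nM. Intracellular calcium was read kinetically on FDSS for 3 min.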

Measured: Potency

Sequence of Gonadotropin-releasing hormone receptor (Homo sapiens) (P30968 whole entry, looked up): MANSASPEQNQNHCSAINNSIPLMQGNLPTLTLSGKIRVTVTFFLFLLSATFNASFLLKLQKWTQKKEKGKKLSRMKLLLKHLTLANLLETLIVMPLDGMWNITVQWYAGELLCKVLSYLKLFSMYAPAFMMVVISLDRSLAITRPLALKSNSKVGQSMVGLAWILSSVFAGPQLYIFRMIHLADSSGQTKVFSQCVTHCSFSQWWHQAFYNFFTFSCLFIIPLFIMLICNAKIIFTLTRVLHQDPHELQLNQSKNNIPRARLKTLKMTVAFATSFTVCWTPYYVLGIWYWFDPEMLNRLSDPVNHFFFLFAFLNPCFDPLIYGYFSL
Sequence of Muscarinic acetylcholine receptor M1 (Homo sapiens) (P11229 whole entry, looked up): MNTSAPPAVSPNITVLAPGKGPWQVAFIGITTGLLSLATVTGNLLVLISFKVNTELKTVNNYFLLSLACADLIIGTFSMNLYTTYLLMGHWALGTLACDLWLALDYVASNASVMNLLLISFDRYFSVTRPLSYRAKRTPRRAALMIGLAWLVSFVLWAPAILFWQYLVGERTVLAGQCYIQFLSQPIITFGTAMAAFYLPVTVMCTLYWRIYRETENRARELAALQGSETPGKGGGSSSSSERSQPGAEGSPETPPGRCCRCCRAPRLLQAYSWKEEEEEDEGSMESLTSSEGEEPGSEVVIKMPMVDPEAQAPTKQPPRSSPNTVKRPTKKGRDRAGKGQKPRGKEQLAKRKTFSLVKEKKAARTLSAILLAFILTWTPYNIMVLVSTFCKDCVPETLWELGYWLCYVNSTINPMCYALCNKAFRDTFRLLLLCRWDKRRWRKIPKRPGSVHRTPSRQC
Sequence of D(2) dopamine receptor (Homo sapiens) (P14416 whole entry, looked up): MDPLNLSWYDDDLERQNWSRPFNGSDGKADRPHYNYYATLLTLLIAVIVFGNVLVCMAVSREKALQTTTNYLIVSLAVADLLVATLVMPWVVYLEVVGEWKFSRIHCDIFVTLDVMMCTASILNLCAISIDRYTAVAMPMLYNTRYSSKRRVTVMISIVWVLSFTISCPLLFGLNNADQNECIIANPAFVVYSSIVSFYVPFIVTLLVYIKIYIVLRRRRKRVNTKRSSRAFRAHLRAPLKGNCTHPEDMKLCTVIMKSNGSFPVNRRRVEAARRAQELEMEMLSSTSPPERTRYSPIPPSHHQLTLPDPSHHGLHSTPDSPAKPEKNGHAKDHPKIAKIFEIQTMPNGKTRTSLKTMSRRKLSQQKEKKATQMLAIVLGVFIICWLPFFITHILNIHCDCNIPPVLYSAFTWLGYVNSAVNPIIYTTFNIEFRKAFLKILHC
Sequence of 5-hydroxytryptamine receptor 2A (Homo sapiens) (P28223 whole entry, looked up): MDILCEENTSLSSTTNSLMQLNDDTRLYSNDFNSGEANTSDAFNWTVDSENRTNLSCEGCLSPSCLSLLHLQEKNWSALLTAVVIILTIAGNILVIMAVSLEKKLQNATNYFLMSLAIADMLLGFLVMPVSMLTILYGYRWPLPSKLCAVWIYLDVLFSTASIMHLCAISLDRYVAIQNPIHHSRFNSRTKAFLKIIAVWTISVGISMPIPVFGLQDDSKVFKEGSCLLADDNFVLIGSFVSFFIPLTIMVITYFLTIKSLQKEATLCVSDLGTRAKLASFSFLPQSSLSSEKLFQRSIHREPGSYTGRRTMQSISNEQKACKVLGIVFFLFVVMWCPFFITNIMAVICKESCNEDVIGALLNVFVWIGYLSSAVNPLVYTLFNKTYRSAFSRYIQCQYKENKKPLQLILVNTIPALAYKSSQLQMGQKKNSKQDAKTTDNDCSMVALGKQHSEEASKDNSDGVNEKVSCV
Sequence of Beta-2 adrenergic receptor (Homo sapiens) (P07550 whole entry, looked up): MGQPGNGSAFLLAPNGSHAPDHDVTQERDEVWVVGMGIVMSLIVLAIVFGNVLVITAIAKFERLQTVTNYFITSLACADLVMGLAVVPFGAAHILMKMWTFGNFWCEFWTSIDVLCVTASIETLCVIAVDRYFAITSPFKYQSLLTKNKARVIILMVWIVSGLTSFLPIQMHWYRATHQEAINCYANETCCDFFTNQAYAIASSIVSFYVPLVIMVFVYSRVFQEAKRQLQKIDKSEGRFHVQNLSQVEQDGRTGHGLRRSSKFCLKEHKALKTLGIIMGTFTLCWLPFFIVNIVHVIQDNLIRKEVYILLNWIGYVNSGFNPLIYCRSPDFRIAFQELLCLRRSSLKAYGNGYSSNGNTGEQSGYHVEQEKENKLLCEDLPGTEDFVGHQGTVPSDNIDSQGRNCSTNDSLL
Sequence of KiSS-1 receptor (Homo sapiens) (Q969F8 whole entry, looked up): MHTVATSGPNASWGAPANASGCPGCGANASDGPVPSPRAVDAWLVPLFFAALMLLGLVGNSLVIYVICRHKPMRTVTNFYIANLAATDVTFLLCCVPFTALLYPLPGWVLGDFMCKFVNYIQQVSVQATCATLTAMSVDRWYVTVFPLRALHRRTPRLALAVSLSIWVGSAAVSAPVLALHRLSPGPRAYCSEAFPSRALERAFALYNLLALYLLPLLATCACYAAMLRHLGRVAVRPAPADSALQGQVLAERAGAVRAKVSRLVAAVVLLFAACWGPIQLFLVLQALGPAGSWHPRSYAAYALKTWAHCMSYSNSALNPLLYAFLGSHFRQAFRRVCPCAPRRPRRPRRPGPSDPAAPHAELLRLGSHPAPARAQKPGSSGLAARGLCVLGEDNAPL

CC1(C)C(=O)C(C)(C)C1=O
not listed: [20]
inactive: all other assays above

O=C1N(c2ccccc2)c2ccccc2C1(Cc1ccncc1)Cc1ccncc1
not listed: [20]
inactive: all other assays above

O=C(O)/C=C/c1ccc(/C=C/C(=O)O)cc1
not listed: [18] | [20]
inactive: all other assays above

Cc1occc1C(=O)Nc1ccc(C(=O)N2CCC(F)(F)/C(=C\C(=O)N3CCC(N4CCCCC4)CC3)c3ccccc32)cc1
not listed: [20]
inactive: all other assays above

Cn1c(=O)c2c(ncn2CC(=O)O)n(C)c1=O
not listed: [20]
inactive: all other assays above

CCCCCCC
not listed: [20]
inactive: all other assays above

CCCCC(CC)(CO)CO
not listed: [18] | [20]
inactive: all other assays above

CCOC(=O)C(Br)c1ccccc1 (centres undefined)
not listed: [14] | [16]
inactive: all other assays above
